In PubChem BioAssay (Tox21):
Records with an inconclusive call do not appear. Entries that show only a call come without a potency. Unmarked numbers belong to inactive results. Calls of active or inactive are those of the source. Calls follow the shape of the dose curve; as a rule, active = well fitted cell-killing curve with a large enough effect in the repeat runs; inconclusive = weak or mixed curves; inactive = flat fitted curve, though single readings scatter.

assay: qHTS RealTime-Glo MT Cell Viability Assay in HepG2 cells - 32 hour (AID 1224877); settings: RealTime-Glo luminescence; series mostly up to 76.8 µM; also: nearly all actives have a fitted effect of over 55% in size
Source text: U.S. Tox21 Program National Center for Advancing Translational Sciences [NCATS] NIH Chemical Genomics Center [NCGC] U.S. Environmental Protection Agency [EPA] National Institutes of Environmental Health Sciences [NIEHS] National Toxicology Program [NTP] U.S. Food and Drug Administration [FDA] Tox21 Assay Overview: Measure of cell viability is critical in the cell-base assay. Analysis of cell viability is necessary for the characterization of cell responses to cytotoxic drugs and environmental stress. A RealTime-Glo MT Cell Viability Assay to monitor cell viability in real time of continues cell culture during 40 hours of compound treatment was used to screen Tox21 10K library compounds in HepG2 cells. The RealTime-Glo MT Cell Viability Assay is a nonlytic, homogeneous, bioluminescent method to measure cell viability in real time using a simple, plate-based method. The assay involves adding NanoLuc luciferase and a cell-permeant prosubstrate to cells in culture. Viable cells reduce the proprietary prosubstrate to generate a substrate for NanoLuc luciferase. This substrate diffuses from cells into the surrounding culture medium, where it is rapidly used by the NanoLuc Enzyme to produce a luminescent signal. The signal correlates with the number of viable cells, making the assay well suited for cytotoxicity studies.
Tox21 Assay Protocol Summary: The mixture of HepG2 cell suspension and reagents were dispensed at 600cells/6 ul/well in 1536-well tissue culture treated black solid bottom plates using a Multidrop dispenser. After the assay plates were incubated at a 37 C/5% CO2 incubator for 5 hours, 23 nL of compounds dissolved in DMSO, positive and negative controls was transferred to the assay plate by a pintool work station. The plates were incubated at 37 C for 40 hours. The luminescence intensity were measured at 0h, 8h, 16h, 24h, 32h and 40h time points using ViewLux plate reader during compound treatment.

Compound | Potency | activity change, negative = cytotoxic
O=[N+]([O-])c1ccc(Oc2ccc([N+](=O)[O-])cc2)cc1 | inactive | 
O=C(O)c1ccccc1-c1ccc(C(F)(F)F)cc1 | inactive | 
CCc1cc(S(=O)(=O)O)c2cc(C(C)C)cccc1-2 | inactive | 
O=C(O)/C=C/c1ccc(Cn2ccnc2)cc1 | inactive | 
FC(F)(F)C(F)(F)C(F)(F)C(F)(F)C(F)(F)C(F)(F)C(F)(F)C(F)(F)C(F)(F)C(F)(F)F |  | -2.37% [at 6.97 µM]
Cc1ncc(CSSCc2cnc(C)c(O)c2CO)c(CO)c1O | inactive | 
C=C(C)[C@@H]1CCC2=CC(=O)C[C@@H](C)[C@]2(C)C1 | inactive | 
N#CC1(O)CCCCC1 | inactive | 
Cn1ccc2cc3c(cc21)CCN3C(=O)Nc1cccnc1 |  | -1.69% [at 15.8 µM]
CCCCOCC(C)OCC(C)O (stereo not given) | inactive | 
NC(=S)Nc1cccc2ccccc12 |  | -0.0723% [at 6.97 µM]
Nc1nc2c(ncn2CCC(CO)CO)c(=O)[nH]1 | inactive | 
OC[C@H]1O[C@@H]2O[C@H]3[C@H](O)[C@@H](O)[C@@H](O[C@H]4[C@H](O)[C@@H](O)[C@@H](O[C@H]5[C@H](O)[C@@H](O)[C@@H](O[C@H]6[C@H](O)[C@@H](O)[C@@H](O[C@H]7[C@H](O)[C@@H](O)[C@@H](O[C@H]8[C@H](O)[C@@H](O)[C@@H](O[C@H]9[C@H](O)[C@@H](O)[C@@H](O[C@H]1[C@H](O)[C@H]2O)O[C@@H]9CO)O[C@@H]8CO)O[C@@H]7CO)O[C@@H]6CO)O[C@@H]5CO)O[C@@H]4CO)O[C@@H]3CO | inactive | 
CC(CCO)CCCC(C)(C)O (stereo not given) | inactive | 
COc1cc(CCC(C)=O)ccc1O | inactive | 
CC1(C)SC(C)(C)SC(C)(C)S1 | inactive | 
CN(C)CCn1nnnc1SCC1=C(C(=O)O)N2C(=O)[C@@H](NC(=O)Cc3csc(N)n3)[C@H]2SC1 | inactive | 
CCCC=O | inactive | 
CC(=O)c1ccc(C)cc1 | inactive | 
CC(C)(O)C(=O)c1ccc(OCCO)cc1 | inactive | 

Compound | Potency | activity change, negative = cytotoxic
NCCN1CCNC1=O | inactive | 
CCCC(=O)O[C@]1(C(=O)CCl)[C@@H](C)C[C@H]2[C@@H]3CCC4=CC(=O)C=C[C@]4(C)[C@@]3(F)C(=O)C[C@@]21C | inactive | 
O=C(O)c1cccc(C(=O)O)n1 | inactive | 
CCCCCCCCN(C)CCCCCCCC | inactive | 
O=C(CCOCCOCCOCCOCCC(=O)Nc1c(I)cc(I)c(C(=O)O)c1I)Nc1c(I)cc(I)c(C(=O)O)c1I | inactive | 
CCCCCCCCCCC1CO1 (stereo not given) | inactive | 
OC1OC[C@@H](O)[C@H](O)[C@H]1O (stereo not given in full) | inactive | 
C=CC(=O)N1CCOCC1 | inactive | 
CNc1ncnc2nc[nH]c12 | inactive | 
O=[N+]([O-])c1ccc(CCO)cc1 | inactive | 
NCCNC(=O)c1ccc(Cl)cn1 | inactive | 
C/C=C1\C(=O)C[C@H]2[C@@H]3CCC4=CC(=O)CC[C@]4(C)[C@H]3CC[C@]12C | inactive | 
COCCOC(=O)CC#N | inactive | 
COC(=O)[C@H]1[C@H]2C[C@@H]3c4[nH]c5cc(OC)ccc5c4CCN3C[C@H]2C[C@@H](OC(=O)COc2ccc(OC)cc2)[C@@H]1OC | inactive | 
CCCC(C)C(=O)O (stereo not given) | inactive | 
Cc1onc(-c2ccccc2)c1-c1ccc(S(N)(=O)=O)cc1 | inactive | 
O=C(O)/C=C/c1ccc(/C=C/C(=O)O)cc1 | inactive | 
CC(=O)CCc1ccc(O)cc1 | inactive | 
Nc1nc(F)nc2c1ncn2[C@@H]1O[C@H](CO)[C@@H](O)[C@@H]1O | inactive | 
COc1nc(C)nc(N)n1 | inactive | 
